Experimental data as given in ChEMBL document CHEMBL3433997, “St. Jude Leishmania screening dataset” (2016).

How the values were obtained:
Type in all cases: functional
[1] = molecular target: Solute carrier family 2, facilitated glucose transporter member 1 (Homo sapiens) (UniProt P11166); experiment: ST_JUDE_LEISH: Cytotoxicity at 2uM final concentration against transgenic Leishmania Mexicana promastigotes LmGLUT1 that are glucose transport deficient and complemented with the human glucose transporter GLUT1. Activity is measured by DNA content using SYBR green in vitro
Solute carrier family 2, facilitated glucose transporter member 1 (Homo sapiens), sequence (P11166 whole entry): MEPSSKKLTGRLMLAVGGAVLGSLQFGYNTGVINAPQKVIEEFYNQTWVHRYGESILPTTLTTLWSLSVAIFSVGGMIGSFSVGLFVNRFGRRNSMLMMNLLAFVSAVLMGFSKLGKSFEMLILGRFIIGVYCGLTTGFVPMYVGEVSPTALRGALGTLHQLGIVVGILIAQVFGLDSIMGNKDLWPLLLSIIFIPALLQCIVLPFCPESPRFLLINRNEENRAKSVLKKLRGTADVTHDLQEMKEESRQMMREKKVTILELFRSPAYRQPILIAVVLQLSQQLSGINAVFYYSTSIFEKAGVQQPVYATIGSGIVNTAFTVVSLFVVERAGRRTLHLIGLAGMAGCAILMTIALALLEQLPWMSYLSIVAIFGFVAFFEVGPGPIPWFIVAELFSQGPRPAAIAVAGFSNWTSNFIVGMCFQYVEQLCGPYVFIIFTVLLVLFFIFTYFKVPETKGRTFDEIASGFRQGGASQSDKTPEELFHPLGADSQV

[2] = molecular target: Hexose transporter 1 (Plasmodium falciparum) (UniProt O97467); experiment: ST_JUDE_LEISH: Cytotoxicity at 2uM final concentration against transgenic Leishmania Mexicana promastigotes LmPfHT that are glucose transport deficient and complemented with the Plasmodium falciparum hexose transporter. Activity is measured by DNA content using SYBR green in vitro
[3] = molecular target: Glucose transporter (Leishmania mexicana) (UniProt O61059); experiment: ST_JUDE_LEISH: Cytotoxicity at 2uM final concentration against transgenic Leishmania Mexicana promastigotes LmGT2 that are glucose transport deficient and complemented with the L. Mexicana glucose transporter 2. Activity is measured by DNA content using SYBR green in vitro

SMILES	inhibition [1]	inhibition [2]	inhibition [3]
N#Cc1cccc(NC(=O)c2ccc(S(=O)(=O)NCC3CCCN3CC3CCCCC3)cc2)c1 (stereo not drawn)	2.47%	4.27%	1.88%
COc1cccc(C(O)CNc2ccnc(Nc3ccc(Cl)cc3)n2)c1 (stereo not drawn)	6%	5.73%	1.85%
O=C(Nc1ccc(OC2CCN(Cc3ccccc3)C2)c(Cl)c1)c1ccc(F)cc1 (stereo not drawn)	-5.06%	1.99%	4.21%
O=S(=O)(Nc1cc2c(cc1O)CCN(C1CCC1)CC2)c1ccc(-c2ccc(F)cc2)cc1	5.67%	8.27%	3.1%
CN(C)CCCN(C)C(=O)c1cc2cc(-c3ccccc3)ccc2n1S(=O)(=O)c1ccccc1	5.31%	-2.36%	-0.41%
COc1cc(C=NNc2cc(C)nc3c(OC)cccc23)cc(OC)c1OC	7.21%	3.3%	3.68%
CCC1CCCCN1S(=O)(=O)c1ccc(OC)c(N2CCN(C(=O)C(Cl)(Cl)Cl)CC2)c1 (stereo not drawn)	4.89%	6.41%	6.44%
COc1cc(NC(=O)N2CCOC(CCN3CCC4(CCc5ccccc54)CC3)(c3ccc(Cl)c(Cl)c3)C2)cc(OC)c1OC (stereo not drawn)	18.1%	15.1%	14.1%
CC(=O)c1ccc(Nc2c(C(N)=O)cnc3cc(-c4c(C)noc4C)ccc23)cc1	8.14%	6.39%	5.76%
Cc1c(Cc2ccccc2Cl)cnc2nc(N)nc(N)c12	18.9%	37.5%	24.1%
Cc1ccc(-c2cnc3[nH]cc(-c4ccc(C(=O)O)c(C)c4)c3c2)cc1C	1.15%	1.14%	1.64%
CC(C)C1C(O)=C(c2ccc3ccccc3c2)C(=O)N1Cc1cccc(F)c1 (stereo not drawn)	6.97%	7.53%	8.55%
O=C(Nc1ccc(OC2CCN(Cc3ccc(F)cc3)CC2)cc1)c1cccs1	-0.82%	0.37%	-2.79%
COc1ccc(N2CCN(CCCCNC(=O)c3ccc(NC(=O)c4ccc(Cl)cc4)cc3)CC2)c(OC)c1	9.13%	8.66%	8.5%
Fc1cccc(COc2ccc(Nc3ncnc4sc(C#C[C@H]5CC[C@H](CNCC(F)(F)F)N5)cc34)cc2Cl)c1	1.63%	1.52%	1.3%
Nc1nc(N)c2c(ccc3nn(C4CCCC4)cc32)n1	10.1%	9.8%	5.28%

SMILES	inhibition [1]	inhibition [2]	inhibition [3]
Cc1ccc2[nH]c(C)cc(=NN=Cc3cccc(F)c3)c2c1	5.05%	7%	3.38%
OC(CN1CCN(Cc2ccccc2)CC1)Cn1c(-c2ccccc2)c(-c2ccccc2)c2ccccc21 (stereo not drawn)	2.91%	3.3%	2.72%
Cc1cccc2nc(-c3cccc(-c4cccc(NC(=O)Nc5ccsc5)c4)c3)[nH]c12	4.96%	4.46%	6.15%
Cc1cc(=NN=Cc2ccccn2)c2cc(F)ccc2[nH]1	4.3%	5.11%	0.4%
CS(=O)(=O)Cc1cccc(Nc2ncc(Cl)c(Nc3cccnc3C(N)=O)n2)c1	11.5%	12.6%	15.6%
OC(Cn1ccnc1)(c1ccc(Cl)cc1Cl)C1CCCCC1 (stereo not drawn)	7.78%	1.5%	-0.69%
Cc1cccc2nc(-c3ccc(-c4cccc(NC(=O)NCc5cccc(F)c5)c4)cc3)[nH]c12	-0.32%	0.88%	-1.06%
CCNc1cc(C(=O)N[C@@H](Cc2ccccc2)[C@H](O)CNC(C)(C)CCCC(C)C)cc(N2CCCC2=O)c1	2.43%	1.71%	3.47%
COc1ccc2nccc([C@@H](O)CN3CCC(NCC(=O)Nc4cc(F)cc(F)c4)CC3)c2n1	37.8%	47.2%	58.1%
CN(C)C(CNc1ncnc2cc(Cl)ccc12)Cc1ccccc1 (stereo not drawn)	4.67%	3.87%	3.65%
Cc1cc(N2CCC(NS(=O)(=O)c3ccc(F)cc3)CC2)nc(Nc2cccc(C#N)c2)n1	39.9%	46.5%	41%
CCCCCCCN1CC[C@@H](CCCc2ccnc3ccc(OCCCCNC(N)=O)cc23)[C@@H](CC)C1	2.24%	4.54%	2.79%
O=C(Nc1cccc(CN2CCCN(Cc3ccc(O)cc3)CC2)c1)c1cc(F)cc(F)c1	3.19%	1.64%	-5.2%
Cc1ccc(NS(=O)(=O)c2ccc(-c3ccccc3)cc2)c(Cn2cnc(N3CCCNCC3)cc2=O)c1	4.14%	3.45%	-3.65%
CCc1sc(N2CCN(C)CC2)nc1C(=O)Nc1ccc(F)cc1C(F)(F)F	-1.9%	1.37%	-0.43%
